Source: PubChem BioAssay (NCI)
Several values for one entry are separate records, joined by “and”; a condition that tells them apart may be missing. Equal values may be shown once. Compounds without any hit were thinned out: in the full panel of roughly 83,000, 20% have a hit.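 A percent growth of 40 corresponds to 60% growth inhibition; 0 means no net growth; -100 means all cells died. Active threshold: below 10.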 Activity calls are given as the source filed them.

The compounds below were run on HL-60(TB) leukemia (assay: NCI-60 one-dose screen, 48 h (100 = growth as untreated, 0 = no growth, -100 = all killed)). Conditions: 10 µM unless noted.

| SMILES | growth |
| --- | --- |
| O=c1c(-c2nc3ccccc3[nH]2)cc2ccccc2n1Cc1cn(Cc2ccc(F)cc2)nn1 | 0.035% (active) |
| C=CCc1c(O)c(C(=O)/C=C/c2ccc(Cl)cc2)c(OC)c2ccoc12 | 25.4% (inactive) |
| Cc1ncc(C(=O)Nc2ccc(CN3CCN(C)CC3)c(C(F)(F)F)c2)cc1C#Cc1cnc(NC2CC2)c2ncccc12 | 34.1% (inactive) |
| O=C(Nc1ccccc1)OCC(CN1CCCCC1)OC(=O)Nc1ccccc1 (stereo not drawn) | 69.3% (inactive) and 95% (inactive) |
| CCN(CC)CCn1nc2c3c(cccc3c1=O)-c1ccccc1-2 | 16.9% (inactive) |
| Nc1n[nH]c2ccc([C@@H]3Nc4cc5c(cc4[C@H]4C6CCC(C6)[C@@H]34)C(=O)NC5)cc12 (stereo partly drawn) | -39.2% (active) |
| N#CCSc1nnc2n(Cc3ccccc3)c(=O)c3c4c(sc3n12)CCCC4 | 81.7% (inactive) |
| Cc1cc(N=Nc2ccc(C)c(N=Nc3cc(C)c(N)cc3N)c2)c(N)cc1N | 99.9% (inactive) and 82.5% (inactive) |
| CCCCNC(=O)Oc1ccc(/C(=C(/CC)Cc2ccccc2)c2ccc(OCCN3CCCCCC3)cc2)cc1 | -12.8% (active) |
| COC(=O)CNC(=O)[C@@H](OC)[C@@H]1Cc2cc3cc(OC4CC(OC5CC(O)C(O)C(C)O5)C(O)C(C)O4)c(C)c(O)c3c(O)c2C(=O)[C@H]1OC1CC(OC2CC(OC3CC(C)(O)C(O)C(C)O3)C(O)C(C)O2)C(O)C(C)O1 (stereo partly drawn) | 41% (inactive) |
| Cc1nc2n(c(=O)c1CCN1CCC(c3noc4cc(F)ccc34)CC1)CCC[C@@H]2O | 89.7% (inactive) |
| N#CC1=C(c2ccc(Cl)cc2)Nc2c(c(-c3ccc(Cl)cc3)nn2-c2ccccc2)C12C(=O)Nc1ccc(Cl)cc12 (stereo not drawn) | 15.2% (inactive) |
| CCC[C@H](N[C@@H](C)C(=O)N1[C@H](C(=O)O)C[C@@H]2CCCC[C@@H]21)C(=O)OCC | 116% (inactive) |
| CC(C)c1ccc2c(c1)CCC1C2CCCC1(C)NCc1ccccc1 (stereo not drawn) | 22.9% (inactive) |
| CC(C)c1ccc(NC(=O)Nc2ccc(NC(=O)CCCC(=O)NOCc3ccccc3)cc2)cc1 | 17.9% (inactive) |
| C(=C\c1nc2ccccc2[nH]1)/c1nc2ccccc2[nH]1 | 93.4% (inactive) |
| COc1cc(NC(=O)CCl)ccc(=O)c1 | 77.1% (inactive) |

| SMILES | growth |
| --- | --- |
| O=C1C=CC2(NN=C(c3ccccc3)N2c2ccccc2)c2cccc(O)c21 (stereo not drawn) | 29.8% (inactive) |
| CC1=C[C@H]2c3c(c(O)c(O)c4oc5cc(O)cc(O)c5c(=O)c34)[C@H](c3cc(O)c(O)c4oc5cc(O)cc(O)c5c(=O)c34)[C@H]2C(C)(C)C1 | 2.23% (active) and -3.82% (active) |
| C=CCN(CCOC(=O)c1ccc([N+](=O)[O-])cc1)CCOC(=O)c1ccc([N+](=O)[O-])cc1 | 88.1% (inactive) |
| CC1OC2CC(=O)OC2C2=C1C(=O)c1c(O)cccc1C2=O (stereo not drawn) | -47.8% (active) |
| Cn1ncc2c(Nc3ccc(Br)cc3)nc(Nc3ccc(Br)cc3)nc21 | 69.2% (inactive) |
| CCOC(=O)c1c(SC)nn(-c2cc(=O)[nH]c3ccc(Br)cc23)c1N | 103% (inactive) |
| O=S(=O)(CC(O)(c1ccccc1)c1ccccc1)CC(O)(c1ccccc1)c1ccccc1 | 108% (inactive) |
| C=C1C(=O)O[C@H]2[C@H]1CC/C(COC(=O)NCc1ccc(OC)cc1)=C\CC[C@@]1(C)O[C@@H]21 | 11.1% (inactive) |
| CO/N=C/C=C\C(=O)N/C=C/C[C@H]1/C=C/[C@H](O)/C=C\C=C\c2cccc(O)c2C(=O)O1 | 23.3% (inactive) and -28.4% (active) |
| COc1cc(-c2n/c(=C\c3c(O)[nH]c4ccccc34)cc3c2=Nc2ccccc2-3)cc(OC)c1OC | -15.3% (active) |
| Nc1ncnc2c1ncn2C1OC(CO)C(O)C1O (stereo not drawn) | 65.5% (inactive) and 84.5% (inactive) and 105% (inactive) |
| Cc1cc(=O)[nH]c2c(C#N)cnn12 | 106% (inactive) |
| CC1=Nc2cnc(Nc3ccc(OCCN4CCCCC4)cc3)nc2Nc2ccccc21 | 65.1% (inactive) |
| CC(=O)OC[C@]1(C)C=C2C(=O)[C@](C)(O)C3(CC3)C(C)=C2[C@H]1OC(C)=O | 96.4% (inactive) |
| C=C1CC[C@@H]2[C@](C)(COC(C)=O)[C@H](OC(C)=O)CC[C@@]2(C)[C@@H]1CC(Sc1ccccc1)C1=CCOC1=O (stereo partly drawn) | -46.5% (active) |
| O=C(O)/C=C(\c1nc2ccc([N+](=O)[O-])cc2[nH]1)c1cc(Cl)ccc1O | 10.8% (inactive) |
